Hits are enriched below; roughly 0.63% of the tested compounds scored in any of these assays.
NTR1 agonist: agonists of human neurotensin receptor NTR1. NTR1-U2OS beta-arrestin-GFP spot imaging, agonist mode. 330,000 tested, 0.17% active. AID 493036. activation, % at 20 µM;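 active means activation at or above 40% of the spot to cytoplasm intensity ratio, with at least 20 cells analyzed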;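 further: 0% = DMSO without peptide and 100% = 100 nM NTR1 peptide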
Target sequence (P30989 whole entry, looked up): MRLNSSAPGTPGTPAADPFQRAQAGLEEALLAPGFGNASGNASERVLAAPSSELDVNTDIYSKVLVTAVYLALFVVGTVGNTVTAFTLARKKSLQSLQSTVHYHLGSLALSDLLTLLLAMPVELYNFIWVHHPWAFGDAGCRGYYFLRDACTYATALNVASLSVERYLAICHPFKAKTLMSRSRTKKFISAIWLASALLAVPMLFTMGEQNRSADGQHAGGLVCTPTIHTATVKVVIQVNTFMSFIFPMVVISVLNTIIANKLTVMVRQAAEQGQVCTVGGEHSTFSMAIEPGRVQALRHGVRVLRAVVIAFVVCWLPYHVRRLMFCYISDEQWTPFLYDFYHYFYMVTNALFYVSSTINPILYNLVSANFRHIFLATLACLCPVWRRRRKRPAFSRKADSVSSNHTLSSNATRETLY
Platelet DG rel: modulates dense granule release in human platelets; human platelet-rich plasma, SFLLRN dense granule ATP release, luminescence; inhibition, %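 (compounds screened at 7.5 µM in platelet-rich plasma)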; 300,000 tested, 0.22% active; AID 1663;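 active means mean replicate score, as percent of positive control, at or above 50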
HIF act: HIF pathway transcriptional activation; 300,000 tested, 0.32% active; activation, % at 7.5 µM (by protocol); U2OS HRE-luciferase reporter, luminescence; normalized: DMSO 0%, desferrioxamine 100%; AID 1910;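 active means mean activation of at least 10% of the iron chelator positive control signal, with at least half of replicates also reaching 10%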
NTR1 ag conf: NTR1 (human) agonism, confirmed. shares compounds with NTR1 agonist. AID 504550. 480 tested, 38% active. activation, % at 20 µM. NTR1-U2OS beta-arrestin-GFP translocation imaging;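 active means mean activation at 20 µM of at least 40%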;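 further: 0% = DMSO without peptide and 100% = 100 nM NTR1 peptide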
* marks the source's active call; other numbers are inactive results; nt = no result shown.

SMILES	NTR1 agonist	Platelet DG rel	HIF act	NTR1 ag conf
Cc1ccnc(NC(=O)CS(=O)(=O)c2ccccc2)c1	-2.2	13.4	1.0	nt
CCCNc1c(NS(=O)(=O)c2ccc(NC(=O)CC)cc2)c(=O)oc2ccccc12	2.7	15.7	-0.6	nt
O=C(NC(=S)Nc1cccc(Cl)c1N1CCOCC1)c1cccs1	43.4*	-1.5	-0.4	15.2
Cc1ccc(C(=O)N[C@H](C(=O)OCc2cc(=O)n3c(n2)sc2ccccc23)C(C)C)cc1	4.9	-2.3	-0.2	nt
COc1ccc(CCNC(=O)CSc2nc(=O)[nH]c3c2CCC3)cc1OC	0.2	5.6	0.6	nt
O=C(Nc1ccc(Cn2cccn2)cc1)c1ccc(COc2ccccc2Br)cc1	13.2	-4.3	-5.8	nt
COC(=O)C1=C(C)N(Cc2ccccc2)C(=NCc2ccccc2)N[C@H]1c1cccc(C(F)(F)F)c1	43.7*	nt	nt	75.2*
N#CC1=C(SCc2ccccc2)NC(=O)CC1c1ccccc1 (stereo not given)	-7.2	-2.3	-0.5	nt
CCc1ccc(-c2cn(-c3nc(C)cc(C)n3)c(=N)o2)cc1	46.4*	0.1	0.2	32.5
O=C(NC(=S)Nc1cccc(NC(=O)c2ccccc2)c1)c1cccc([N+](=O)[O-])c1	0.6	19.1	-5.6	nt
CC(C)(C)OC(=O)CC[C@@H](C(=O)NCCCCCCCCCCC(=O)N1CCN(C(=O)OC(C)(C)C)CC1)n1cc(CCCCCNC(=O)OC(C)(C)C)nn1	-0.4	nt	nt	nt
CSCCC(NS(=O)(=O)c1ccc(Cl)cc1)C(=O)OCC(=O)c1c(C)[nH]c2ccccc12 (stereo not given)	41.2*	5.8	0.6	25.2
CCCC(=O)NC(=S)Nc1cccc(Cl)c1N1CCCC1	51.4*	0.7	-1.0	15.5
COC(=O)c1ccc(CNCC(O)COc2ccc(-c3ccccc3)cc2)cc1 (stereo not given)	3.3	8.9	-0.2	nt
Cc1c(CC(=O)O)c(=O)oc2cc(OCc3ccc(F)cc3Cl)ccc12	1.4	-0.7	0.2	nt
CCOC(=O)N1CCN(Cc2nc3c(c(=O)n(C)c(=O)n3C)n2Cc2cccc(C)c2)CC1	1.1	4.4	-0.2	nt
O=C(N/C=N/OCc1ccc(Cl)cc1Cl)NOCc1ncc(C(F)(F)F)cc1Cl	40.7*	-78.3	-0.3	11.9
COc1cccc(/C=N/Nc2nc(Nc3ccc([N+](=O)[O-])cc3)nc(N3CCCC3)n2)c1O	12.0	3.4	-0.4	nt
O/N=C/C1=C(Cl)c2ccccc2CC1	1.8	12.4	0.5	nt
COc1ccc(/C(C)=N/NC(=O)c2cc(-c3cccnc3)nc3ccccc23)cc1	2.1	0.8	0.0	nt
c1ccc(N2CCCCC2)c(Nc2nc3ccccc3n3cnnc23)c1	40.5*	-10.3	-0.7	33.0
Cc1ccc(C(=O)n2nc(-n3cccc3)c3c(C)cc(C)nc32)cc1	nt	-2.4	0.2	nt
COc1cccc(/C=N/n2nnnc2N)c1OCC#N	-0.6	2.3	0.3	nt
CCCCOc1ccc(N(CC(=O)NCc2ccco2)C(=O)CCC(=O)Nc2nccs2)cc1	3.6	-22.1	-0.5	nt
Cc1[nH]c2ccccc2c1C(=O)COC(=O)C1CC(O)CN1S(=O)(=O)c1ccc(Cl)cc1 (stereo not given)	6.1	nt	nt	nt
SMILES	NTR1 agonist	Platelet DG rel	HIF act	NTR1 ag conf
C[C@H](NC(=O)c1[nH]cnc1C(=O)Nc1ccc(Cl)cc1)C(=O)OC(C)(C)C	41.4*	-2.0	-0.3	29.4
c1ccc(Nc2nnc(-c3cccc4ccccc34)o2)cc1	-0.1	4.0	2.1	nt
COc1cc2c(cc1OC)C(C)N(S(=O)(=O)c1ccc(C)cc1)CC2 (stereo not given)	1.3	-4.2	-11.1	nt
O=C(NCCc1c[nH]c2ccccc12)/C(=C/c1cccnc1)NC(=O)c1ccco1	-1.4	0.6	-0.1	nt
CCCCC(NC(C)=O)c1nc2ccccc2n1CCCC (stereo not given)	1.8	-1.8	-0.7	nt
CC1(c2ccccc2)CC(C)(C)n2c(O)c(C3=NC(=S)NC3=O)c3cccc1c32 (stereo not given)	42.5*	1.2	-0.5	27.4
FC(F)(F)c1ccc(N2CCOCC2)c(Nc2nc3ccccc3n3cnnc23)c1	44.6*	-5.4	-0.2	36.9
COC(=O)C1=C(C)NC(=O)CC1c1cc2c(cc1Br)OCO2 (stereo not given)	0.7	-163.2	0.0	nt
CCN1CCSc2ccc(C(=O)NCc3cccc(Br)c3)cc21	1.0	-0.9	1.1	nt
C/C(=N\NC(=O)c1ccc(F)cc1)c1ccccn1	8.5	-3.7	-15.6	nt
CC1=C(C(=O)OC2CCCCCCC2)C(c2cc3c(cc2Br)OCO3)CC(=O)N1 (stereo not given)	44.4*	1.2	-0.3	42.2*
COc1ccc(CC(=O)Nc2ccc(-c3nnc(-c4ccccc4)o3)cc2)cc1OC	-0.8	-1.3	0.0	nt
COc1cc(C=O)ccc1OCCSc1ccc(C)cc1	4.6	-3.9	1.7	nt
COc1ccc(C(C[N+](=O)[O-])c2c(C)[nH]n(-c3ccccc3)c2=O)cc1 (stereo not given)	42.3*	-5.3	0.7	25.2
CCC(COC)Oc1cc(NCc2ccccc2)c2ncn(C(C)C)c2c1 (stereo not given)	44.4*	nt	nt	8.8
Oc1ccccc1C1=NN(c2ccccc2)C(c2ccc(F)cc2)C1 (stereo not given)	4.0	-1.0	1.3	nt
COc1ccc(CCNC(=O)CSc2ccc(-c3ccco3)nn2)cc1OC	-0.5	-0.9	-0.4	nt
Cc1sc(NC(=O)c2ccco2)nc1-c1ccc2c(c1)CC(C)N2C(=O)C1CC1 (stereo not given)	71.1*	6.2	3.0	66.1*
CCCCCCCCCCOC(=O)Cn1c(COc2ccccc2)[n+](C)c2ccccc21	30.7	1.1	0.9	nt
Cc1nonc1C(=O)N/N=C/c1ccncc1	1.1	17.4	-0.3	nt
COc1ccc(CCNc2ccc(C(CC(N)=O)NC(=O)Cc3cccc4ccccc34)cc2[N+](=O)[O-])cc1 (stereo not given)	47.9*	3.7	0.3	10.3
CCOC(=O)c1cc(-c2ccccc2)sc1NC(=O)C(C)Sc1nnc(N)s1 (stereo not given)	43.5*	8.1	0.4	25.4
COc1cccc(/C=N/NC(=O)C(=O)N2CCCC2)c1O	2.6	11.6	1.0	nt
COc1cc(OC)cc(OCC(O)Cn2cnc(-c3ccccc3)c2)c1 (stereo not given)	1.1	-2.1	-0.3	nt
O=C(CSc1nc2ccc([N+](=O)[O-])cc2[nH]1)c1ccc2ccccc2c1	44.0*	-4.0	-0.1	2.7
SMILES	NTR1 agonist	Platelet DG rel	HIF act	NTR1 ag conf
N/C(=N\OC(=O)c1ccc2ccccc2c1)c1ccncc1	1.6	-4.5	0.8	nt
O=S(=O)(NCCc1cn2ccccc2n1)c1ccc2c(c1)OCCO2	2.0	0.3	-0.3	nt
CC1=NN(c2ccccc2)C(=O)C1/C=C1\NC(=S)NC1=O (stereo not given)	2.1	1.9	0.0	nt
Cc1[nH]c2ccccc2c1-c1nc(N)sc1C	0.8	1.1	-1.7	nt
COc1ccc(S(=O)(=O)c2cnc3ccccc3n2)cc1	-1.5	2.7	-0.2	nt
Cc1cc(C)n(-c2nc(Nc3ccccc3C)nc(-n3nc(C)cc3C)n2)n1	48.1*	18.1	-0.4	70.7*

Source: PubChem
